# Experimental data: the supplement of paper PMC11001985
# Values without a mark were called inactive.
# Compound: C#CCNC(=O)CCSSCCC(=O)NCCc1ccc(C=O)c(C=O)c1
# Assay: lysine labeling ratio R10:1 (500 µM / 50 µM probe), SILAC-ABPP in living cells; higher = lower intrinsic lysine reactivity toward the probe, active = 2 or less
# Details: HeLa; probe concentrations 500 vs 50 µM
# Method in brief: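 R, given per lysine, is the filtered median high-probe/low-probe MS1 peptide ratio, with the median then taken across forward and reverse replicates. Cells were living SILAC light and heavy HeLa cells in PBS at room temperature, labelled with 50 µM or 500 µM of an alkyne-tagged, disulfide-linked lysine probe. The ceiling applied is 20.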
# UniProt Q15149, sequence (Q15149 whole entry): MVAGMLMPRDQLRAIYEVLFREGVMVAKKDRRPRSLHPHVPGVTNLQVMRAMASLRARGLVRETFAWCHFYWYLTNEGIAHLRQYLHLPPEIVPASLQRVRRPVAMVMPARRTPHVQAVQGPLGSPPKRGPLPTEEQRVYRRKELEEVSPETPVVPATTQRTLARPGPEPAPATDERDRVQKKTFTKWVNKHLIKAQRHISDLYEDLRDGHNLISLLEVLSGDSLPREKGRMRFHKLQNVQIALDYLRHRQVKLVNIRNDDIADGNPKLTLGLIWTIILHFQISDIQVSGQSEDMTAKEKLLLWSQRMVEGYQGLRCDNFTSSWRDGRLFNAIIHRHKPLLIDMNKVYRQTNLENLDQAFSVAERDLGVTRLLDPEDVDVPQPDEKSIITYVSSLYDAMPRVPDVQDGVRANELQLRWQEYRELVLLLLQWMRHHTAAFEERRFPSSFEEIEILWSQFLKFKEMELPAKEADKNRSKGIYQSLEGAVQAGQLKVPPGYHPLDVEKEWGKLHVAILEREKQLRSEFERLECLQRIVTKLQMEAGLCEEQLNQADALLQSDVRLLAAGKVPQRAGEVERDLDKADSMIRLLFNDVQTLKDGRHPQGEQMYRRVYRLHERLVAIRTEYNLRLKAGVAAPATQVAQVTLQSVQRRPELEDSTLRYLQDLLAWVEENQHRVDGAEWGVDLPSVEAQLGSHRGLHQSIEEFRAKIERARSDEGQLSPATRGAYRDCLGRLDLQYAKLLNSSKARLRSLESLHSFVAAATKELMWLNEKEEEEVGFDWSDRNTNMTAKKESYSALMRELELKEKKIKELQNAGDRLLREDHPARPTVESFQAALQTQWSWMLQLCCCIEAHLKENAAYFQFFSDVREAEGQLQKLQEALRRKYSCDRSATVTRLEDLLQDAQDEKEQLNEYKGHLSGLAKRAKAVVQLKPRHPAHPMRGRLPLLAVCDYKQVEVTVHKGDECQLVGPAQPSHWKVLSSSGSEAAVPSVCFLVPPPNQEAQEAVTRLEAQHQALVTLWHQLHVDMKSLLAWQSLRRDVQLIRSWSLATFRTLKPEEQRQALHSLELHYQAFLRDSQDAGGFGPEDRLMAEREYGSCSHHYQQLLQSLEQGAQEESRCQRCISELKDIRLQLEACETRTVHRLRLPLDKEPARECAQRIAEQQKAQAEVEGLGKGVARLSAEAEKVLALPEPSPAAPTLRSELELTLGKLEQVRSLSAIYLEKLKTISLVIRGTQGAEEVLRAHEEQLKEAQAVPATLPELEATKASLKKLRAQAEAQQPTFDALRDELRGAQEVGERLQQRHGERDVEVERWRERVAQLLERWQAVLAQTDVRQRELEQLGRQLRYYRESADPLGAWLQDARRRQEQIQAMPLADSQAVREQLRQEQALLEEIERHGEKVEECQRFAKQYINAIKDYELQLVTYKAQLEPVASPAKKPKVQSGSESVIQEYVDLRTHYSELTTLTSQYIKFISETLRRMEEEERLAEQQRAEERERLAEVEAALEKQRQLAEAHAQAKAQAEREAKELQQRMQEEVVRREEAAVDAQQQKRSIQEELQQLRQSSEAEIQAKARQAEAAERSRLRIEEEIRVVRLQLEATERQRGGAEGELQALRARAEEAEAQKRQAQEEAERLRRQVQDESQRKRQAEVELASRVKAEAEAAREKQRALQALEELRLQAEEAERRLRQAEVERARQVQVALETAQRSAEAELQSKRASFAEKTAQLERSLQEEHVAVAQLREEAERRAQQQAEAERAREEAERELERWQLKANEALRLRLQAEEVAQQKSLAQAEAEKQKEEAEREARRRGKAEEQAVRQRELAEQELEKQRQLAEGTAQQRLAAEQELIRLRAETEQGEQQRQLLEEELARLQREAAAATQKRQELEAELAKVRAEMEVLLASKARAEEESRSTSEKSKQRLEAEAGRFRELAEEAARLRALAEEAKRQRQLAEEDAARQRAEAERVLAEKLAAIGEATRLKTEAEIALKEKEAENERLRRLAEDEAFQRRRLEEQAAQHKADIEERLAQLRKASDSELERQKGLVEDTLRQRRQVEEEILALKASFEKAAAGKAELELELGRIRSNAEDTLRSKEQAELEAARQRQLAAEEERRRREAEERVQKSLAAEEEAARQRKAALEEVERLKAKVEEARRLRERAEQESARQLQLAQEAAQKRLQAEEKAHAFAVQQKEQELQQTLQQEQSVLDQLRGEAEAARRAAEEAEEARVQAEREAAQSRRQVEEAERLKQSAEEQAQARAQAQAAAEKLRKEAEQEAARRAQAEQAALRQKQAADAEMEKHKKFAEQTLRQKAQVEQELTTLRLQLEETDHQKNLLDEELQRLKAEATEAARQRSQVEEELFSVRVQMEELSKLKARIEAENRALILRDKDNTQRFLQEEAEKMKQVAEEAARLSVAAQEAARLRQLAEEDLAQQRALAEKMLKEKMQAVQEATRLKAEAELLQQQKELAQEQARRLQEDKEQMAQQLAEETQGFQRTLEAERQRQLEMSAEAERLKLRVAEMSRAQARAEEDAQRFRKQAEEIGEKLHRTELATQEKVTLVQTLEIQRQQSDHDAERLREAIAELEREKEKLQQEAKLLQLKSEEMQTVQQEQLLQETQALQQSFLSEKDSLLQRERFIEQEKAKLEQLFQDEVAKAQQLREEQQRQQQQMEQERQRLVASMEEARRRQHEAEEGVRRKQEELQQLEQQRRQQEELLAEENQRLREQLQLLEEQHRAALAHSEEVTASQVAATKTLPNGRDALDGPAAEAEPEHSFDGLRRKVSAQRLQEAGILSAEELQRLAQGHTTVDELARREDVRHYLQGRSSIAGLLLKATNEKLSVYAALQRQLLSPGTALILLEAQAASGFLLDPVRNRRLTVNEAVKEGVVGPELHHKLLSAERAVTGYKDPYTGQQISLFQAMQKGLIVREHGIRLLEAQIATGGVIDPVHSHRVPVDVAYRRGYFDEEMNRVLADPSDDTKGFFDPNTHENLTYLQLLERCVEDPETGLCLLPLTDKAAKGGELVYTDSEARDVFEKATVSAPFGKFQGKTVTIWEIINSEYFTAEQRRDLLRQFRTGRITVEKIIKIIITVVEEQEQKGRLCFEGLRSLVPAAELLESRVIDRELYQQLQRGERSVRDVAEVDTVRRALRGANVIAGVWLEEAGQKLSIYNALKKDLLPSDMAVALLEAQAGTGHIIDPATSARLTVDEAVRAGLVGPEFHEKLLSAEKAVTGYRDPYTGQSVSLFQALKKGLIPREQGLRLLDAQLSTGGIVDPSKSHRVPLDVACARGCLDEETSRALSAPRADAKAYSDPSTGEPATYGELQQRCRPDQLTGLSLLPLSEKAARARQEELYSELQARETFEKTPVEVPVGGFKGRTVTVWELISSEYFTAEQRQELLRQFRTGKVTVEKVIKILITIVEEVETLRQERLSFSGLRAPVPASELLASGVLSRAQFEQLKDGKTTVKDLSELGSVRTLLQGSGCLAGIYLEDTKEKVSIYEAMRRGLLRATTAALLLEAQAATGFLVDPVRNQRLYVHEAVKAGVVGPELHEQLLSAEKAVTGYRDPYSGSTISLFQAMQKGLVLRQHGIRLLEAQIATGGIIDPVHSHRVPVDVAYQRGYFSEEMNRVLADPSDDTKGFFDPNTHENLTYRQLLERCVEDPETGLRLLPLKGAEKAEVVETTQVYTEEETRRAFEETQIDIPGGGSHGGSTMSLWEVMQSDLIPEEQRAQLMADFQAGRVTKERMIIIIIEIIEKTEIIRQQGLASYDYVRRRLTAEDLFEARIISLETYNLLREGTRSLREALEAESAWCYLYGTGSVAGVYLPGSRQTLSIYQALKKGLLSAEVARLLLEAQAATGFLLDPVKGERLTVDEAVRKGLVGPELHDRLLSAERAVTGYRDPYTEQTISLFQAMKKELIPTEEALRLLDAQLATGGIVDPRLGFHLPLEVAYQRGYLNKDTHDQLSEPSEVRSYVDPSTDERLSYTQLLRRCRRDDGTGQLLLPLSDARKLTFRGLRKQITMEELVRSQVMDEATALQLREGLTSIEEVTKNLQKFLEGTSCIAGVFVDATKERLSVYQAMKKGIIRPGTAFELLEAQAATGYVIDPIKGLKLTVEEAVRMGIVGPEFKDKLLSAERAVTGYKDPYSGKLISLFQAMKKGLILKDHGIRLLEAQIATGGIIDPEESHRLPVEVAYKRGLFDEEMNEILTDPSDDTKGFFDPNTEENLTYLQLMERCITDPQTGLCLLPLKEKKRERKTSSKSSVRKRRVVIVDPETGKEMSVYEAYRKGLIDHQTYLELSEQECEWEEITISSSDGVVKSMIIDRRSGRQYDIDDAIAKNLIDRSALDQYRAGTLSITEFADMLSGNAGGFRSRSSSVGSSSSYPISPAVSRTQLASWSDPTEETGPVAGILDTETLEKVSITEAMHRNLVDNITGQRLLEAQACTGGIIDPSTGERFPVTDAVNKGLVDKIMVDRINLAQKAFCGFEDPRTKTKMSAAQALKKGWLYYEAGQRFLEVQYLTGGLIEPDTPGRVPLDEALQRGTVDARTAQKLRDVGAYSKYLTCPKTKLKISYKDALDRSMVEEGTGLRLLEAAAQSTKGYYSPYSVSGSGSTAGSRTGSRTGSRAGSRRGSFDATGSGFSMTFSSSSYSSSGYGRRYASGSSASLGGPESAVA
# UniProt P00505, sequence (P00505 whole entry): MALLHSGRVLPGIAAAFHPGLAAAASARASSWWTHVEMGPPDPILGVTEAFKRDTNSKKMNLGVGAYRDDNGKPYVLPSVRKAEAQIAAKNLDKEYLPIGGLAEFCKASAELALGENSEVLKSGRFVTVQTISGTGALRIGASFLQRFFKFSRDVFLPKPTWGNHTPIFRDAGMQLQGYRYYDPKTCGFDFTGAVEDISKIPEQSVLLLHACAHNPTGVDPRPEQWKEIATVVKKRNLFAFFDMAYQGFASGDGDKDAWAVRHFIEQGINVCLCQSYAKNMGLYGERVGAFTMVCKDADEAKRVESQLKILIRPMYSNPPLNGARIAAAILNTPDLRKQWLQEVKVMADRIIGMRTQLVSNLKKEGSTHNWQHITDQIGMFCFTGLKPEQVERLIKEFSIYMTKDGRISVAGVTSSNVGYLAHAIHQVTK
row,Target,lysine labeling ratio R10:1
1,ITGA5 (lysine site: K943) (UniProt P08648),2.54
2,ALCAM (lysine site: K87) (UniProt Q13740),1.41 (active)
3,GOT2 (lysine site: K73) (UniProt P00505),3.72
4,UniProt P62899 (lysine site: K75),2.92
5,CCT3 (lysine site: K381) (UniProt P49368),2.81
6,TXLNA (lysine site: K240) (UniProt P40222),1.67 (active)
7,TXNRD1 (lysine site: K245) (UniProt Q16881),7.79
8,ITGAV (lysine site: K338) (UniProt P06756),3.21
9,RPL35A (lysine site: K73) (UniProt P18077),3.82
10,SDC2 (lysine site: K111) (UniProt P34741),1.38 (active)
11,DDX5 (lysine site: K236) (UniProt P17844),2.34
12,UniProt Q15149 (lysine site: K4027),2.34
13,AHNAK (lysine site: K5443) (UniProt Q09666),0.97 (active)
14,UniProt P62280 (lysine site: K32),4.32
15,UniProt Q16790 (lysine site: K133),8.23
16,PTPRF (lysine site: K1103) (UniProt P10586),7.4
17,PLS3 (lysine site: K346) (UniProt P13797),0.842 (active)
18,FLNA (lysine site: K704) (UniProt P21333),1.61 (active)
19,FLNA (lysine site: K2607) (UniProt P21333),6.14
20,UniProt P62899 (lysine site: K31),1.97 (active)
21,RPS3A (lysine site: K167) (UniProt P61247),1.82 (active)
22,UniProt Q15149 (lysine site: K2129),3.49
23,KTN1 (lysine site: K617) (UniProt Q86UP2),1.17 (active)
